Laboratory results from PubChem BioAssay (NCATS).
Where “and” joins values, the source holds several entries; their conditions need not be identical. Identical values can stand only once. Results filed as inconclusive are left out. Calls of active or inactive are those of the source. Unless noted, the call rests on the fitted dose curve.

Test system: not listed separately
Assay: qHTS assay for small molecule antagonists of peroxisome proliferator-activated receptor delta signaling (AID 588535; active means well fitted inhibition curve with a large enough effect in the signal ratio, with a control signal flat, not every such curve was filed as active; the % refers to the signal ratio;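 on max response: cells co-treated with a PPAR-delta agonist as stimulator during compound exposure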)
Conditions: HEK293T PPARd-UAS-bla, beta-lactamase FRET ratio, 18 h; 460 nm channel
Method in brief: (§1)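 Reporter: UAS-bla under PPAR-delta response element, HEK293T host. Medium: 2% charcoal/dextran FBS. Dosing: titration, 18 hrs, 37 C. Detection: CCF4, 2 hrs RT, 405 ex/460 and 530 em.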

| Compound | max response [%] |
| --- | --- |
| CCNc1nc(N)nc(Cl)n1 | 34.2 |
| CCN(Cc1c(F)cccc1Cl)c1c([N+](=O)[O-])cc(C(F)(F)F)cc1[N+](=O)[O-] | -79 |
| O=c1oc(=O)c2cc3c(=O)oc(=O)c3cc12 | 11 |
| OCCOCCOCCOCCOCCO | -16.8 |

Molecular target: Peroxisome proliferator-activated receptor delta (Homo sapiens) (UniProt Q03181)
Sequence (Q03181 whole entry, looked up): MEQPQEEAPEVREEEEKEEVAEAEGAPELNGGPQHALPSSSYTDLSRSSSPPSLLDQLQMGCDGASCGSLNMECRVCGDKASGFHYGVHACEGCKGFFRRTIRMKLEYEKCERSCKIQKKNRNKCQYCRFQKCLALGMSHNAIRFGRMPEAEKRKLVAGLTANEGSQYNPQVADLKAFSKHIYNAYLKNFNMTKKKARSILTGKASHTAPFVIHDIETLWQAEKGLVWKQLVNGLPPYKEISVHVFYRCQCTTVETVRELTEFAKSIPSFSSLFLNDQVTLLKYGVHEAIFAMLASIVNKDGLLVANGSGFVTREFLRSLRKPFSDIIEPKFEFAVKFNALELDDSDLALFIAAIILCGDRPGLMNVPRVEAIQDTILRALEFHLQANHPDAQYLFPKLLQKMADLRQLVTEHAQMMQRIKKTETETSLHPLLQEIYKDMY
Assay: as above
Conditions: HEK293T PPARd-UAS-bla, beta-lactamase FRET ratio, 18 h; series mostly up to 76.7 µM; activity change, negative = inhibition: at the top concentration
Method in brief: as §1

| Compound | activity change, negative = inhibition |
| --- | --- |
| CCNc1nc(N)nc(Cl)n1 | 25.4% (inactive) |
| CCN(Cc1c(F)cccc1Cl)c1c([N+](=O)[O-])cc(C(F)(F)F)cc1[N+](=O)[O-] | -37.8% (inactive) |
| O=c1oc(=O)c2cc3c(=O)oc(=O)c3cc12 | 9.67% (inactive) |

Molecular target: Peroxisome proliferator-activated receptor gamma (Homo sapiens) (UniProt P37231)
Sequence (P37231 whole entry, looked up): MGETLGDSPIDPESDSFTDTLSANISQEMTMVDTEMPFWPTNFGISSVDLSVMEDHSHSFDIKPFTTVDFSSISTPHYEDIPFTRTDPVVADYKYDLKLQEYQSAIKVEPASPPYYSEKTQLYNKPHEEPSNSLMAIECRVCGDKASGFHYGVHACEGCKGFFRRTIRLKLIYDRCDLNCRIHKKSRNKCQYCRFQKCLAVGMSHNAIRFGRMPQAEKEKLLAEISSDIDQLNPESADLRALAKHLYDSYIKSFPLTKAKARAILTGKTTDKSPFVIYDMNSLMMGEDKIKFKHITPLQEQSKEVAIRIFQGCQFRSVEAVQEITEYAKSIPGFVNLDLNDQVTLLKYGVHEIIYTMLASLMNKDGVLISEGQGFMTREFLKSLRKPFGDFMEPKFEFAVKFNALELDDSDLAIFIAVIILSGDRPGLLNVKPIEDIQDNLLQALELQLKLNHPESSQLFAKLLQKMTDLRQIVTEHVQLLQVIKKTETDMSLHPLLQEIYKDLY
Assay: qHTS assay for small molecule agonists of peroxisome proliferator-activated receptor gamma signaling (AID 588536; active means well fitted curve in the direction sought with a large enough effect in the signal ratio, with a control signal flat, not every such curve was filed as active; the % refers to the signal ratio;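 further: 0% = DMSO basal wells and 100% = rosiglitazone at 2 µM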)
Conditions: HEK293 PPARg-UAS-bla, beta-lactamase ratio, 16 h, percent of rosiglitazone response, DMSO as zero; series mostly up to 76.7 µM; activation: at the top concentration
Method in brief: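 HEK293 UAS-bla reporter line, 1% charcoal/dextran FBS; titration, 16 h, 37 C; CCF4 loading 2 h RT; fluorescence 460/530 nm. Normalized to rosiglitazone 2 uM = 100%, DMSO = 0%.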

| Compound | activation | outcome |
| --- | --- | --- |
| CC1(C)C(=O)N(Br)C(=O)N1Cl | -0.3% (inactive) | – |
| S=C([S-])NCCNC(=S)[S-].S=C([S-])NCCNC(=S)[S-].[Mn+2].[Zn+2] | -9.53% (inactive) | – |
| CCCOC(=O)NCCCN(C)C | -2.71% (inactive) | – |
| S=C([S-])NCCNC(=S)[S-].[Mn+2] | – | inactive |
| CCN(Cc1c(F)cccc1Cl)c1c([N+](=O)[O-])cc(C(F)(F)F)cc1[N+](=O)[O-] | -14.7% (inactive) | – |
| O=c1oc(=O)c2cc3c(=O)oc(=O)c3cc12 | -4.53% (inactive) | – |
| OCCOCCOCCOCCOCCO | -2.2% (inactive) | – |

Molecular target: Peroxisome proliferator-activated receptor gamma (Homo sapiens) (UniProt P37231)
Assay: qHTS assay for small molecule antagonists of peroxisome proliferator-activated receptor gamma signaling (AID 588537; active means well fitted inhibition curve with a large enough effect in the signal ratio, with a control signal flat, not every such curve was filed as active; the % refers to the signal ratio; further: potency means the concentration at half of the fitted maximal effect;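 on activity, negative = inhibition: reporter cells co-stimulated with 50 nM rosiglitazone agonist during compound treatment; % of control where 0% means no effect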)
Conditions: HEK293 PPARg-UAS-bla, beta-lactamase ratio, antagonist mode; series mostly up to 76.8 µM; activity, negative = inhibition: at the top concentration
Method in brief: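 We seeded GeneBLAzer HEK293 reporter cells at 3000 per well, allowed 6-6.5 h attachment at 37 C, then co-treated with test compound titrations and 50 nM rosiglitazone overnight (16 h). Inhibition was quantified from 460/530 nm emission ratios.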

| Compound | activity, negative = inhibition | Potency |
| --- | --- | --- |
| CC1(C)C(=O)N(Br)C(=O)N1Cl | 8.06% (inactive) | – |
| CCCOC(=O)NCCCN(C)C | 5.34% (inactive) | – |
| S=C([S-])NCCNC(=S)[S-].[Mn+2] | -11.9% (inactive) | – |
| CCN(Cc1c(F)cccc1Cl)c1c([N+](=O)[O-])cc(C(F)(F)F)cc1[N+](=O)[O-] | -6.83% (inactive) | – |
| CC[C@H]1O[C@]2(CC[C@@H]1C)C[C@@H]1C[C@@H](C/C=C(\C)C[C@@H](C)/C=C/C=C3CO[C@@H]4[C@H](O)C(C)=C[C@@H](C(=O)O1)[C@]34O)O2 | – | 22.4 µM (active) |
| OCCOCCOCCOCCOCCO | 1.58% (inactive) | – |

Molecular target: Vitamin D3 receptor (Homo sapiens) (UniProt P11473)
Sequence (P11473 whole entry, looked up): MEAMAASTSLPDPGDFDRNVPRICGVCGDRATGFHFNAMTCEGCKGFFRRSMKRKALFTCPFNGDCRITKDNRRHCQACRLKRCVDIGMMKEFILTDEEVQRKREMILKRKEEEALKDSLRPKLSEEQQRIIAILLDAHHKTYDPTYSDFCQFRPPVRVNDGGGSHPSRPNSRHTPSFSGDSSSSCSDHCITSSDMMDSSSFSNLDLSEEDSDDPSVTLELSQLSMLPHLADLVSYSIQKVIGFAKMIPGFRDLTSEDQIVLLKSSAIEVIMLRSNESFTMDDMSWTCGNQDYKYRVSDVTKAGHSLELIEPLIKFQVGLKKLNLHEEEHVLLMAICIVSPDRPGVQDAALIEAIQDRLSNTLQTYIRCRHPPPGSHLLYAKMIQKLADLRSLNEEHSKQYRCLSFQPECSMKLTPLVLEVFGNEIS
Assay: qHTS assay for small molecule antagonists of vitamin D receptor signaling (AID 588541);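 further: receptor activated by calcitriol during compound treatment; on the % scale 0 is the no-effect control and ±100 the full control effect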
Conditions: HEK293T VDR-UAS-bla, beta-lactamase ratio, antagonist mode; series mostly up to 76.7 µM; activity change, negative = inhibition: at the top concentration
Method in brief: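 VDR-UAS-bla HEK293T cells (2000/well, 2% charcoal-stripped FBS) were treated with titrated compounds plus 1-alpha,25-dihydroxyvitamin D3 (50 nM or 3 nM final) for 16 h at 37 C. CCF4 beta-lactamase fluorescence was read; Hill fits gave IC50.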

| Compound | activity change, negative = inhibition | Potency |
| --- | --- | --- |
| CC1(C)C(=O)N(Br)C(=O)N1Cl | 3.95% (inactive) | – |
| CCCOC(=O)NCCCN(C)C | 5.75% (inactive) | – |
| CCNc1nc(N)nc(Cl)n1 | – | inactive |
| CCN(Cc1c(F)cccc1Cl)c1c([N+](=O)[O-])cc(C(F)(F)F)cc1[N+](=O)[O-] | -5.16% (inactive) | – |
| O=c1oc(=O)c2cc3c(=O)oc(=O)c3cc12 | -2.01% (inactive) | – |
| O=C(Nc1ccccc1)c1cc(Cl)ccc1O | -4.88% (inactive) | – |
| OCCOCCOCCOCCOCCO | -0.953% (inactive) | – |

Molecular target: Vitamin D3 receptor (Homo sapiens) (UniProt P11473)
Assay: qHTS assay for small molecule agonists of vitamin D receptor signaling (AID 588543);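 further: 0% = DMSO basal and 100% = reference agonist control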
Conditions: HEK293T VDR-UAS-bla, beta-lactamase ratio, 16 h; series mostly up to 76.8 µM; activation: at the top concentration
Method in brief: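 β-lactamase reporter, VDR-UAS-bla HEK293T, agonist mode. Cells plated 5 h at 37 °C, compound titration 16 h at 37 °C, CCF4 dye 2 h RT, ratio 460/530 nm. Hill fit → EC50, efficacy vs 50 nM 1α,25-(OH)2D3.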

| Compound | activation | outcome |
| --- | --- | --- |
| CCCOC(=O)NCCCN(C)C | 2.62% (inactive) | – |
| CCNc1nc(N)nc(Cl)n1 | – | inactive |
| S=C([S-])NCCNC(=S)[S-].[Mn+2] | – | inactive |
| CCN(Cc1c(F)cccc1Cl)c1c([N+](=O)[O-])cc(C(F)(F)F)cc1[N+](=O)[O-] | -7.76% (inactive) | – |
| O=c1oc(=O)c2cc3c(=O)oc(=O)c3cc12 | -2.03% (inactive) | – |
| O=C(Nc1ccccc1)c1cc(Cl)ccc1O | -0.531% (inactive) | – |

Test system: not listed separately
Assay: qHTS assay for small molecule agonists of retinoid X receptor alpha signaling (AID 588544);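 on activation: 0% = DMSO basal wells and 100% = reference agonist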
Conditions: HEK293T RXRa-UAS-bla, beta-lactamase reporter, 18 h; 530 nm emission

| Compound | max response |
| --- | --- |
| CC1(C)C(=O)N(Br)C(=O)N1Cl | -10% |
| CCNc1nc(N)nc(Cl)n1 | -5.45% and -6.57% |
| O=c1oc(=O)c2cc3c(=O)oc(=O)c3cc12 | -7.31% |
| OCCOCCOCCOCCOCCO | 5.49% |

Molecular target: Retinoic acid receptor RXR-alpha (Homo sapiens) (UniProt P19793)
Sequence (P19793 whole entry, looked up): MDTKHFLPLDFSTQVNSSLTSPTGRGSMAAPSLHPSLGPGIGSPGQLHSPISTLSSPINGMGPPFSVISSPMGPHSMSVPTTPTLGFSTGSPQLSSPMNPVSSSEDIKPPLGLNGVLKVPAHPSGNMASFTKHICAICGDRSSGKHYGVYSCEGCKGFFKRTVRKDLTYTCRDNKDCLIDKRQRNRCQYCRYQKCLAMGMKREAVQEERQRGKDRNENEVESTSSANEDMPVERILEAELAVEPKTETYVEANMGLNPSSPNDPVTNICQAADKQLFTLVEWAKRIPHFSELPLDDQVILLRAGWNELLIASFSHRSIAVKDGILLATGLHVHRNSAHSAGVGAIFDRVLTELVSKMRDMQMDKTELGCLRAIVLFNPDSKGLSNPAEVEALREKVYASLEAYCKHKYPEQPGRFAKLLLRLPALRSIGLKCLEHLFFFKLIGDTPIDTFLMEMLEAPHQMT
Assay: as above
Conditions: HEK293T RXRa-UAS-bla, beta-lactamase reporter, 18 h; series mostly up to 76.7 µM; activation: at the top concentration

| Compound | activation | Potency |
| --- | --- | --- |
| CC1(C)C(=O)N(Br)C(=O)N1Cl | -2.17% (inactive) | – |
| CCNc1nc(N)nc(Cl)n1 | – | inactive |
| O=c1oc(=O)c2cc3c(=O)oc(=O)c3cc12 | -2.83% (inactive) | – |
| OCCOCCOCCOCCOCCO | 2.04% (inactive) | – |

Molecular target: Thyroid hormone receptor beta (Homo sapiens) (UniProt P10828)
Sequence (P10828 whole entry, looked up): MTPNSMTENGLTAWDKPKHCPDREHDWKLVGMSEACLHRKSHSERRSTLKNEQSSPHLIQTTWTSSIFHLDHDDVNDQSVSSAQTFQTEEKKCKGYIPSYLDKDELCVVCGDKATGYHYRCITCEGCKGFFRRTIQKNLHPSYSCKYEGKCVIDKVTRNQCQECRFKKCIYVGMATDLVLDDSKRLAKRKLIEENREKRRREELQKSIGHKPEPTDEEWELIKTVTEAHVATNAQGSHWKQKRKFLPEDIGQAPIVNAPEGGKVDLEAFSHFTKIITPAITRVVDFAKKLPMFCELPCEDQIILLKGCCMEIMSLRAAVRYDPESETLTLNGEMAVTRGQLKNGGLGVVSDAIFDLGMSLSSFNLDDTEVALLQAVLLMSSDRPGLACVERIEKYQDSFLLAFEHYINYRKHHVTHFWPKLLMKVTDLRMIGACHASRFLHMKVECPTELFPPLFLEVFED
Assay: qHTS assay for small molecule agonists of thyroid hormone receptor beta signaling (AID 588545);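 further: 0% = DMSO only and 100% = 10 nM T3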
Conditions: TR-UAS-bla GripTite HEK 293, beta-lactamase ratio, agonist mode, 18 h; series mostly up to 76.7 µM; activation: at the top concentration
Method in brief: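 TR-UAS-bla GripTite HEK 293 cells (2500/well, medium with 2% charcoal/dextran FBS) were treated in agonist mode for 18 h at 37 C, titrated. Beta-lactamase was read by CCF4 ratio after 2 h; normalized to 10 nM T3 (100%) and DMSO, Hill-fitted for EC50 and efficacy.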

| Compound | activation | Potency |
| --- | --- | --- |
| CC1(C)C(=O)N(Br)C(=O)N1Cl | 0.876% (inactive) | – |
| S=C([S-])NCCNC(=S)[S-].S=C([S-])NCCNC(=S)[S-].[Mn+2].[Zn+2] | 12.8% (inactive) | – |
| CCCOC(=O)NCCCN(C)C | -8.96% (inactive) | – |
| CCNc1nc(N)nc(Cl)n1 | – | inactive |
| S=C([S-])NCCNC(=S)[S-].[Mn+2] | – | inactive |
| O=c1oc(=O)c2cc3c(=O)oc(=O)c3cc12 | -3.38% (inactive) | – |
